Among the data in PubChem BioAssay (EPA / NIEHS) are outcome and AC50 values, retold here.

The target in test [1] is human RAR-related Orphan Receptor gamma (RORg), RORC (gene 6097) (UniProt P51449). Kind of test: ATG_RORg_TRANS: Attagene TRANS-FACTORIAL HepG2 Assay for human RAR-related Orphan Receptor gamma (RORg) (AID 2283011; active = hit-call score of the fitted dose curve at least 0.9, where 1 is the maximum). The method in brief:
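First, HepG2 liver cells were transfected with GAL4-UAS-driven reporter constructs and the RORg-Gal4 fusion. Next, they were treated with chemical for 24 h. Finally, reporter mRNA was quantified by RT-PCR and capillary electrophoresis, with upward activity fitted against DMSO.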

Test [2] addresses Retinoic acid receptor RXR-alpha (Homo sapiens) (UniProt P19793). Nature of the test: ATG_RXRa_TRANS: Attagene TRANS-FACTORIAL HepG2 Assay for human Retinoid X Receptor alpha (RXRa) (AID 2283012; active = hit-call score of the fitted dose curve at least 0.9, where 1 is the maximum). Summed up:
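HepG2 cells transiently transfected with multiplexed GAL4-UAS reporter units and chimeric NR-GAL4 fusions, dosed 24 h. Reporter mRNA measured by RT-PCR, FAM labelling, HpaI digestion and capillary electrophoresis; gain-of-signal fitted relative to DMSO baseline.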

Test [3] addresses human Retinoid X Receptor beta (RXRb), RXRB (gene 6257) (UniProt P28702). Kind of test: ATG_RXRb_TRANS: Attagene TRANS-FACTORIAL HepG2 Assay for human Retinoid X Receptor beta (RXRb) (AID 2283013; active = hit-call score of the fitted dose curve at least 0.9, where 1 is the maximum). The method in brief: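 HepG2 cells transiently transfected with multiplexed reporter units driven by GAL4-UAS and exogenous chimeric NR-Gal4 proteins; treated 24 h. Reporter mRNA measured by RT-PCR, 6-FAM labelling and capillary electrophoresis; gain-of-signal fitted versus DMSO baseline.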

The target in test [4] is human Thyroid Receptor alpha (THRa1), THRA (gene 7067) (UniProt P10827). Nature of the test: ATG_THRa1_TRANS: Attagene TRANS-FACTORIAL HepG2 Assay for human Thyroid Receptor alpha (THRa1) (AID 2283014; active = hit-call score of the fitted dose curve at least 0.9, where 1 is the maximum). Summed up:
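Reporter transcript induction, read by capillary electrophoresis of 6-FAM-labelled RT-PCR products, reflects activity of a transfected THRa1-Gal4 fusion in HepG2 liver cells. Cells were dosed for 24 h; activity was fitted in the positive direction against DMSO.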

Read-out in test [5]: E-selectin (Homo sapiens) (UniProt P16581)
Kind of test: BSK_3C_Eselectin: BioMAP Diversity Plus: 3C Assay for Eselectin Biomarker Activity (AID 2283015).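 For outcome: cell surface E-selectin protein quantified by ELISA 24 h after dosing.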 To be noted: primary human endothelial cells (HUVEC); actives raise or lower the signal. The method in brief: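 ELISA read-out of E-selectin on endothelial monolayers after 24 h chemical treatment. Human umbilical vein primary cells served as the system, with DMSO defining baseline activity for bidirectional fitting.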

Read-out in test [6]: Interleukin-1 alpha (IL1a), IL1A (gene 3552)
Kind of test: BSK_BE3C_IL1a: BioMAP Diversity Plus: BE3C Assay for Interleukin-1 alpha (IL1a) Biomarker Activity (AID 2283016). To be noted: primary human bronchial epithelial cells; actives raise or lower the signal. Summed up:
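Human primary bronchial epithelial cells (BE3C system) were dosed with compound and IL-1a measured by ELISA 24 h later. Activity was fitted bidirectionally against DMSO baseline; cytotoxicity was tracked in parallel cultures by SRB total-protein staining.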

Read-out in test [7]: Monocyte Chemoattractant Protein-1 (MCP1), CCL2 (gene 6347)
Nature of the test: BSK_3C_MCP1: BioMAP Diversity Plus: 3C Assay for Monocyte Chemoattractant Protein-1 (MCP1) Biomarker Activity (AID 2283017). To be noted: primary human endothelial cells (HUVEC); actives raise or lower the signal. Summed up:
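ELISA read-out of MCP-1 from human umbilical vein endothelial cell cultures harvested 24 h post-dosing. Gain or loss of signal was fitted relative to DMSO.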

Read-out in test [8]: Monocyte Chemoattractant Protein-1 (MCP1), CCL2 (gene 6347)
Nature of the test: BSK_4H_MCP1: BioMAP Diversity Plus: 4H Assay for Monocyte Chemoattractant Protein-1 (MCP1) Biomarker Activity (AID 2283018). To be noted: primary human endothelial cells (HUVEC); actives raise or lower the signal. The method in brief: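 Human umbilical vein endothelial cells (4H system) dosed with chemical; MCP-1 measured by ELISA 24 h after dosing. Bidirectional curve fitting against DMSO negative control as baseline; parallel SRB total-protein staining tracks overt cytotoxicity.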

Read-out in test [9]: Human Leukocyte Antigen - DR isotype (HLADR), HLA-DRA (gene 3122)
Nature of the test: BSK_3C_HLADR: BioMAP Diversity Plus: 3C Assay for Human Leukocyte Antigen - DR isotype (HLADR) Biomarker Activity (AID 2283019). As to conditions: primary human endothelial cells (HUVEC); actives raise or lower the signal. The method in brief: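 ELISA readout of surface HLA-DR on human umbilical vein endothelium, taken 24 h after chemical treatment. Gain- and loss-of-signal were both fitted relative to DMSO.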

Read-out in test [10]: Interleukin-8 (IL8), CXCL8 (gene 3576)
Nature of the test: BSK_3C_IL8: BioMAP Diversity Plus: 3C Assay for Interleukin-8 (IL8) Biomarker Activity (AID 2283020). As to conditions: primary human endothelial cells (HUVEC); actives raise or lower the signal. Summed up:
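Primary human umbilical vein endothelial cells (3C system) were exposed to test chemical for 24 h, then IL-8 was quantified by ELISA. Responses were fitted bidirectionally against DMSO vehicle as baseline.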

Read-out in test [11]: Monokine induced gamma interferon (MIG), CXCL9 (gene 4283)
Nature of the test: BSK_3C_MIG: BioMAP Diversity Plus: 3C Assay for Monokine induced gamma interferon (MIG) Biomarker Activity (AID 2283021).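 For AC50: MIG protein level measured by immunoassay in the treated endothelial cultures.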 To be noted: primary human endothelial cells (HUVEC); actives raise or lower the signal. The method in brief: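 Primary human umbilical vein endothelial cells in the 3C system were exposed to chemical for 24 h, after which MIG was quantified by ELISA. Activity was fitted bidirectionally against DMSO as negative control and baseline.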

The target in test [12] is human Vitamin D Receptor (VDR), VDR (gene 7421) (UniProt P11473). Nature of the test: ATG_VDR_TRANS: Attagene TRANS-FACTORIAL HepG2 Assay for human Vitamin D Receptor (VDR) (AID 2283022; active = hit-call score of the fitted dose curve at least 0.9, where 1 is the maximum). Summed up: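 Steps: transfect HepG2 with GAL4-UAS-driven reporter constructs; dose compounds 24 h; isolate RNA, reverse-transcribe, PCR-amplify with 6-FAM-labelled primer extension and HpaI digestion; quantify fragments by capillary electrophoresis relative to DMSO.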

Test [13] can be described thus: BSK_3C_SRB: Viability Assessment in the BioMAP Diversity Plus: 3C Assay (AID 2283023).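 Note: fitted both ways against DMSO so a hit may be signal rise or drop.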 To be noted: primary human endothelial cells (HUVEC). The method in brief: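 Absorbance at 560 nm of sulforhodamine B-stained (0.1%) total protein served as a cytotoxicity readout in human umbilical vein endothelial cells, 24 h after chemical treatment. Signal was fitted bidirectionally relative to DMSO.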

Read-out in test [14]: Matrix Metallopeptidase 1 (MMP1), MMP1 (gene 4312)
Kind of test: BSK_BE3C_MMP1: BioMAP Diversity Plus: BE3C Assay for Matrix Metallopeptidase 1 (MMP1) Biomarker Activity (AID 2283024). To be noted: primary human bronchial epithelial cells; actives raise or lower the signal. Summed up:
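Primary human bronchial epithelial cells were dosed with test chemicals, and MMP1 levels were measured by ELISA 24 h later. Data were fitted bidirectionally against DMSO as the negative control and activity baseline.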

Read-out in test [15]: Pselectin, SELP (gene 6403)
Nature of the test: BSK_4H_Pselectin: BioMAP Diversity Plus: 4H Assay for Pselectin Biomarker Activity (AID 2283026). As to conditions: primary human endothelial cells (HUVEC); actives raise or lower the signal. Summed up: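 Primary human umbilical vein endothelial cells were exposed to test chemical for 24 h, then cell-surface P-selectin was quantified by ELISA. Activity was fitted bidirectionally against DMSO as negative control and baseline.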

Test [16] can be described thus: BSK_4H_SRB: Viability Assessment in the BioMAP Diversity Plus: 4H Assay (AID 2283027).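 For AC50: curves fitted both ways versus DMSO so AC50 may be loss or gain.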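 Note: cells exposed to compound for 24 h before staining.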 As to conditions: primary human endothelial cells (HUVEC). The method in brief: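 Human umbilical vein endothelial cells were dosed with chemical and, after 24 h, fixed with 10% TCA, stained with 0.1% sulforhodamine B, and read at 560 nm to give total protein as a cytotoxicity measure. Bidirectional fitting relative to DMSO control.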

Test [17] in a line: BSK_BE3C_SRB: Viability Assessment in the BioMAP Diversity Plus: BE3C Assay (AID 2283028).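 For AC50: fitted both ways so AC50 may mark signal gain or loss versus DMSO.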 To be noted: primary human bronchial epithelial cells. Summed up:
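Cells (human bronchial epithelial, primary) are treated with chemicals, and after 24 h the parallel cultures are fixed in 10% TCA. These are then stained with 0.1% SRB and read at 560 nm. Gain or loss of signal is fitted relative to DMSO.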

Read-out in test [18]: Thrombomodulin, THBD (gene 7056)
Nature of the test: BSK_3C_Thrombomodulin: BioMAP Diversity Plus: 3C Assay for Thrombomodulin Biomarker Activity (AID 2283029). To be noted: primary human endothelial cells (HUVEC); actives raise or lower the signal. The method in brief: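 Primary human umbilical vein endothelial cells (3C system) were exposed to chemical for 24 h, then thrombomodulin levels were measured by ELISA. Activity was fitted bidirectionally against the DMSO negative control as baseline.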

Test [19] can be described thus: BSK_3C_Vis: BioMAP Diversity Plus: 3C Assay for Morphology Visualization (AID 2283025).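 Note: fitted both ways so gain or loss versus DMSO counts.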 As to conditions: primary human endothelial cells (HUVEC). The method in brief: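 Human umbilical vein endothelial cells in the 3C system were imaged by light microscopy 24 h after chemical dosing to record cell morphology. Activity was fitted bidirectionally against DMSO as negative control and baseline; the endpoint serves as a background control.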

Read-out in test [20]: Urokinase-type plasminogen activator receptor (uPAR), PLAUR (gene 5329)
Kind of test: BSK_4H_uPAR: BioMAP Diversity Plus: 4H Assay for Urokinase-type plasminogen activator receptor (uPAR) Biomarker Activity (AID 2283030). As to conditions: primary human endothelial cells (HUVEC); actives raise or lower the signal. Summed up:
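Cell-surface uPAR ELISA signal, measured 24 h after dosing human umbilical vein endothelial cells, was analyzed with bidirectional fitting relative to DMSO. Parallel SRB staining of total protein tracked overt cytotoxicity.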

Values joined by “and” are separate entries in the source; they are usually repeats but may differ in a detail not shown here. Equal values may be shown once. Inconclusive results are not listed. Some structures have more than one record in an assay (separate samples or runs), and their calls can disagree. Active and inactive are the calls of the source. Rule for the calls, unless noted: active = hit-call score of the fitted dose curve at least 0.9, where 1 is the maximum; inactive = score below 0.9.

Sequence of E-selectin (Homo sapiens) (P16581 whole entry, looked up): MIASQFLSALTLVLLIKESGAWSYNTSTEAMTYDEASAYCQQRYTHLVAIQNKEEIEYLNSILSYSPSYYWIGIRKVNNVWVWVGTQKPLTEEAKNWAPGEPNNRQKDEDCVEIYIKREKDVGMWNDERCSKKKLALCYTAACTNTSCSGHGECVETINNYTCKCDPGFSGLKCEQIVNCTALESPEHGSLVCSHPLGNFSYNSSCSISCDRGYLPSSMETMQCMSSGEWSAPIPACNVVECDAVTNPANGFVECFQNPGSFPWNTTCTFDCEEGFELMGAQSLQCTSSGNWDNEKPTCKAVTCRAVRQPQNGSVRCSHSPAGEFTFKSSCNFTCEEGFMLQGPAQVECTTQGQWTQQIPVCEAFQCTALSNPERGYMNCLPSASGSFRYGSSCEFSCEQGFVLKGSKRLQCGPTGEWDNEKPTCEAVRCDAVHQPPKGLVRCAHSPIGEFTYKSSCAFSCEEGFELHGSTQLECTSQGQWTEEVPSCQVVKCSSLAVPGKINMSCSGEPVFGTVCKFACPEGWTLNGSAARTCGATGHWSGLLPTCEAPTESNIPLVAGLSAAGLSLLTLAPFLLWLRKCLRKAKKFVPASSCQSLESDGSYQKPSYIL
Sequence of human Retinoid X Receptor beta (RXRb), RXRB (gene 6257) (P28702 whole entry, looked up, the tested form may be a part): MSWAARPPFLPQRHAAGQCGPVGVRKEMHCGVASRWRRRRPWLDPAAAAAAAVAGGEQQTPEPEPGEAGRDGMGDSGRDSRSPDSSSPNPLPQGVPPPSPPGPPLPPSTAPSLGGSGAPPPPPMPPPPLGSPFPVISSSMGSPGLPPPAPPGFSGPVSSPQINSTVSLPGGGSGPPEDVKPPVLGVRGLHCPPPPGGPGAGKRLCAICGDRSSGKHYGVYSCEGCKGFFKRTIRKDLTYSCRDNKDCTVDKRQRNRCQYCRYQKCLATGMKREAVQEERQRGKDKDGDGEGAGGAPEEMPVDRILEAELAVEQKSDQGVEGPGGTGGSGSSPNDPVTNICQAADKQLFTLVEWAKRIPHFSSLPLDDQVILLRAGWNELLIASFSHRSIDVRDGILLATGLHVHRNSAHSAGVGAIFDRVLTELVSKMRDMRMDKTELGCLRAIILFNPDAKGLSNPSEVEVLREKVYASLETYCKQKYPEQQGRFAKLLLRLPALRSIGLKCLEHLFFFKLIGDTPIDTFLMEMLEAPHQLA
Sequence of human RAR-related Orphan Receptor gamma (RORg), RORC (gene 6097) (P51449 whole entry, looked up, the tested form may be a part): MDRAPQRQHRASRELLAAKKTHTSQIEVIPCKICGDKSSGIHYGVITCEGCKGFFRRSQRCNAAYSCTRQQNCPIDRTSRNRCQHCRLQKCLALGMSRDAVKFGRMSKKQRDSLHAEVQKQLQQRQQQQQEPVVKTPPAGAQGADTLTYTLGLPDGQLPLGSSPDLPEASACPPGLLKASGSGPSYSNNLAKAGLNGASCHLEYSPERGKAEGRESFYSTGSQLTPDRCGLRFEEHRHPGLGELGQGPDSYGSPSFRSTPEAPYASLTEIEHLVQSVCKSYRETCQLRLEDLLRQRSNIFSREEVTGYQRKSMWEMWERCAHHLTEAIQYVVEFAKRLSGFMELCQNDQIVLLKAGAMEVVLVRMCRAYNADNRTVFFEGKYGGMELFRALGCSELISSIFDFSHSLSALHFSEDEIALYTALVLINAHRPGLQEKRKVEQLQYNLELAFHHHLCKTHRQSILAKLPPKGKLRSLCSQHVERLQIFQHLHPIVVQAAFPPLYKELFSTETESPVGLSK
Sequence of human Thyroid Receptor alpha (THRa1), THRA (gene 7067) (P10827 whole entry, looked up, the tested form may be a part): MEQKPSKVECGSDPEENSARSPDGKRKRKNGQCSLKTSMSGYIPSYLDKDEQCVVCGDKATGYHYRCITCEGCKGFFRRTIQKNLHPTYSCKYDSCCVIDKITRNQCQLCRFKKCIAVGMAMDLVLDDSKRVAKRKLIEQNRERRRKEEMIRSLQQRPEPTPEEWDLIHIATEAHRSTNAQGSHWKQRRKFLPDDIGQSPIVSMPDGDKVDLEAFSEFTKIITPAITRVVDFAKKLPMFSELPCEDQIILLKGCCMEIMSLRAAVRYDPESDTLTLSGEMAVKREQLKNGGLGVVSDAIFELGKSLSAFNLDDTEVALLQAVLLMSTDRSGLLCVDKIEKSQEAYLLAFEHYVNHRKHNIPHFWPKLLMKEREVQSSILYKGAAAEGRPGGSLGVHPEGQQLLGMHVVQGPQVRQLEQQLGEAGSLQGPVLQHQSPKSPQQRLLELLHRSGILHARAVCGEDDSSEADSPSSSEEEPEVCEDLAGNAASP
Sequence of Retinoic acid receptor RXR-alpha (Homo sapiens) (P19793 whole entry, looked up, the tested form may be a part): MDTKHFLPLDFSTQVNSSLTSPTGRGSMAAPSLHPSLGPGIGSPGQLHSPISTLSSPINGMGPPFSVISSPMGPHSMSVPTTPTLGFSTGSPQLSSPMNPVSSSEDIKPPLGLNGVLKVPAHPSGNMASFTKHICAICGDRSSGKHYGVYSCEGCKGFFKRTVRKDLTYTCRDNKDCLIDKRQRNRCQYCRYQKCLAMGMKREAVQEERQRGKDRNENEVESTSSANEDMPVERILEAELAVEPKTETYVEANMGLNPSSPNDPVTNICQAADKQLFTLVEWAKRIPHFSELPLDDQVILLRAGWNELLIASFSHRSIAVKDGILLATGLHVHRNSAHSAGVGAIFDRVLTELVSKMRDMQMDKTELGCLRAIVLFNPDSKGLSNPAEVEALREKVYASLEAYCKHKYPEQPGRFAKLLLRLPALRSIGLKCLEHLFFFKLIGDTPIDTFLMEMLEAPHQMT
Sequence of human Vitamin D Receptor (VDR), VDR (gene 7421) (P11473 whole entry, looked up, the tested form may be a part): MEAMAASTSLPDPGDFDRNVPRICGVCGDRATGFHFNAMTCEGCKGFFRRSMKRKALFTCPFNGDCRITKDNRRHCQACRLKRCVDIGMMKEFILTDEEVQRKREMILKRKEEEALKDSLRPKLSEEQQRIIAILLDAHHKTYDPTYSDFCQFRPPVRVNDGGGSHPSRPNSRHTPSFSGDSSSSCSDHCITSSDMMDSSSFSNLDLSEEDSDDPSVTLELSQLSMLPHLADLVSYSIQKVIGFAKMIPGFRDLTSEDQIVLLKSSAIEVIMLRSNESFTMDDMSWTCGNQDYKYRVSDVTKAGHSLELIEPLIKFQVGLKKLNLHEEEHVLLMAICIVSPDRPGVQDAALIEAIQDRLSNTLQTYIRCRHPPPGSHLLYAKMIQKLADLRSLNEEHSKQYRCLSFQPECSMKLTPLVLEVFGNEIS

Broadly, the AC50 is the midpoint of the concentration-response curve, whichever way the signal moves. Consider `COC(=O)C(F)(F)C(F)(F)OC(F)(C(F)(F)F)C(F)(F)OC(F)=C(F)F` (configuration not stated), for which the compound was classed as inactive in test [1], in test [2], in test [4], in test [5], in test [6] and in test [7]. The result in test [8], in test [9], in [10], in test [11], in test [12] and in test [13] was inactive. Besides, the result in test [15], in test [16], in test [17] and in test [18] was inactive. In addition, the AC50 in [3] is 31.8 µM (active) and 41.3 µM (active) and 28.2 µM (active); in test [14], 1.48 µM (active) and 2.55 µM (active).
Turning to `NNC(N)=S`, the compound was classed as inactive in test [1], in test [3] and in test [12].
On to `O=C(O)C(F)(F)C(F)(F)C(=O)O`, for which the outcome in test [1], in test [4], in test [5], in test [6], in [7] and in test [8] was inactive. For the same compound, the result in [9], in test [10], in [11], in test [12], in [13] and in [14] was inactive. The result in test [15], in [16], in [17] and in test [18] was inactive.
In the case of `Cc1ccc(N)cc1N`, the call in test [1], in test [2], in test [3], in test [6], in test [7] and in test [8] was inactive. Moreover, the result in [9], in test [10], in test [11], in [13], in test [14] and in test [15] was inactive. Also, the result in test [16], in [17] and in test [18] was inactive.
Take `CC(=O)c1ccc(-c2ccccc2)cc1`: the result in test [1], in test [2], in test [3], in test [4] and in [12] was inactive.
Regarding `CCOP(=O)(O)C(N)=O`, the outcome in test [1], in test [3], in test [4] and in test [12] was inactive.
As to `OCC1CO1` (configuration not stated), the compound was called inactive in [1], in test [4], in test [5], in test [6], in test [7] and in test [8]. Also, the result in test [9], in test [10], in test [11], in [13], in [14] and in test [15] was inactive. Further, the outcome in test [16], in [17] and in test [18] was inactive.
As to `CCCCCCCc1ccc(O)cc1`, the result in test [1], in test [3], in test [4], in test [12] and in test [18] was inactive. Further, the AC50 was 11.1 µM (active) and 48.7 µM (active) in [3]; 35.2 µM (active) in test [5]; 35.7 µM (active) in test [6]; 37.6 µM (active) in test [7]; 29.1 µM (active) in test [8]; 25.3 µM (active) in test [9]. The concentration at half-maximal activity (AC50) was 38.1 µM (active) in test [10]; 38.4 µM (active) in [11]; 39.2 µM (active) in test [13]; 37.5 µM (active) in test [14]; 30.9 µM (active) in test [15]; 36.1 µM (active) in test [16]. Further, in [17], the AC50 is 38.1 µM (active).
Regarding `CC(Cl)(Cl)C(=O)O`, the call in [1], in [2], in test [4], in test [5], in test [6] and in test [7] was inactive. The outcome in [8], in [9], in [10], in [11], in test [13] and in [14] was inactive. Moreover, the result in test [19], in test [15], in test [16], in test [17], in test [18] and in test [20] was inactive.
